ALDH1A1 inh = blocks purified human ALDH1A1 activity | Purified ALDH1A1, NADH fluorescence, propionaldehyde substrate | Potency, µM (titrated, usually from 75.3 µM), for inactives: at the top dose activity, negative = inhibition, usual class: inhibitors | 220,000 tested, 7.3% active | AID 1030;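 note: potency is the fitted concentration of half-maximal effect; plate controls were no enzyme wells and a reference inhibitor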
PNC inhibitor = blocks assembly of the perinucleolar compartment | PC3M PTB-GFP, PNC prevalence imaging, 16 h; active compounds read low | activity change (PNC), negative = inhibition, % at 10 µM | 140,000 tested, 3.1% active | AID 2417;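 active = readout at or below -70, meaning at least 70% loss of cells showing the perinucleolar compartment, a nuclear body marking cancer cells; inconclusive = readout between -30 and a set limit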;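 note: plate controls were DMSO wells for no effect and camptothecin positive control wells for full effect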
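Read-out is percentage of cells bearing a perinucleolar compartment, from automated 20x imaging of fixed, Hoechst-stained PC3M PTB-GFP cells. Cells were seeded 4 h, then exposed 16 h to compound (23 nl of library stock) in duplicate plates.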
JMJD2E inh = inhibitors of human JMJD2E histone demethylase; B2RXH2; JMJD2E catalytic domain, FDH-coupled NADH fluorescence (FDH is formaldehyde dehydrogenase); Potency, µM (titrated, usually from 57.1 µM), for inactives: at the top dose activity change, negative = inhibition, actives largely listed as inhibitors; 230,000 tested, 1.6% active; AID 2147;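 note: potency is the fitted concentration of half-maximal effect; 0% = wells with enzyme and -100% = buffer wells without enzyme; nearly all actives have a fitted effect of over 50% in size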
Target sequence (B2RXH2 1-337 limits assumed): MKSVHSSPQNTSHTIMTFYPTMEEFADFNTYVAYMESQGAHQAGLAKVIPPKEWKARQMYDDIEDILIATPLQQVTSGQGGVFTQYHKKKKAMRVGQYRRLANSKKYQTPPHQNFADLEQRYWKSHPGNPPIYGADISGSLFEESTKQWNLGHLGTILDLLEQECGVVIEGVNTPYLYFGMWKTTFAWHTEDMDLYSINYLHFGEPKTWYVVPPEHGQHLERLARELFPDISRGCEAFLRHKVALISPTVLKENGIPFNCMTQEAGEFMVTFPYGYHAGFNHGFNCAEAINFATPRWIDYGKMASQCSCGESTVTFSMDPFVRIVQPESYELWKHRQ
HPGD inh = blocks human HPGD enzyme activity. Potency, µM, inactives show at the highest dose activity change, negative = inhibition, usual class: inhibitors. P15428. 150,000 tested, 4.3% active. purified HPGD, NADH fluorescence kinetic, PGE2 substrate; note: potency is the fitted concentration of half-maximal effect
Target sequence (P15428 whole entry, looked up): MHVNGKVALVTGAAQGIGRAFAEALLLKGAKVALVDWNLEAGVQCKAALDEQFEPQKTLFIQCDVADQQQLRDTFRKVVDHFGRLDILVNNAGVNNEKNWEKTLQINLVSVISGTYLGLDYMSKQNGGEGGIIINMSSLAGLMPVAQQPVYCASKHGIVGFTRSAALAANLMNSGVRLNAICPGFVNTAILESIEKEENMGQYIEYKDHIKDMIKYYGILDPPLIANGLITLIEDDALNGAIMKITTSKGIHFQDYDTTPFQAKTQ
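NADH formation kinetics: reaction with 30 uM PGE2 and 1 mM NAD+ (final), 20 nM enzyme, Tris-HCl pH 8 with Tween 20, after 15 min compound preincubation at room temperature. Fluorescence change, last versus first of five reads.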
Active calls of the source: *; ? = inconclusive; nt = not tested or not shown; ! = not confirmed by another sample; [ ] = dose if it differs, or a comment. Only some compounds are listed: those with a hit (about 11% of all), similar ones and a draw of the others. Unless noted, calls come from the whole dose curve; as a rule, active = well fitted inhibition curve with a large enough effect (not every such curve was filed as active); inconclusive = small, poorly fitted or top-dose-only effect, or another doubt; inactive = no such curve, though single readings can be large or run the other way. Unless noted, % is set by controls: 0 for no effect and ±100 for the full control effect.

SMILES | ALDH1A1 inh | PNC inhibitor | JMJD2E inh | HPGD inh
Cc1ccc(/C=C2/C(=O)NC(=O)N(CC3CCCO3)C2=O)s1 (stereo not drawn) | 10µM* | -3.4 | -8.2% | 14.1µM*
CCN1C[C@]2(COC(=O)c3ccccc3N3C(=O)CC(C)C3=O)CC[C@H](OC)[C@@]34C5C[C@@H]6[C@@H](OC)C[C@@](O)(C5[C@H]6OC)[C@](O)([C@@H](OC)C23)[C@@H]14 (stereo partly drawn) | -13.5% | nt | nt | nt
O=C1C=C2C=CC3C[C@@]2(O1)C1CCCCN31 (stereo partly drawn) | -9.7% | nt | -16.2% | -0.4%
Cc1ccc(/C=C2\C(=O)NC(=O)N(CCc3ccc(F)cc3)C2=O)o1 | 5.01µM* | ? | -25.4% | 3.55µM*
CC(=O)Oc1c2c(c(CC=C(C)C)c3c1C(=O)C1=CC4CC5C(C)(C)OC(C/C=C(\C)C(=O)O)(C4=O)[C@]15O3)OC(C)(CCC=C(C)C)C=C2 (stereo partly drawn) | ? | nt | -15.4% | 28.2µM*
O=C1/C(=C\c2cc3c(cc2Cl)OCO3)N2CCC1CC2 | -9.7% | 19.8 | 7.7% | 28.2µM*
COc1ccc(/C=C2\C(=O)NC(=S)N(C)C2=O)cc1C | 7.94µM* | nt | ? | nt
CCCc1[nH]nc2c1C1(C(=O)N(Cc3ccccc3)c3ccccc31)C(C(=O)OC)=C(N)O2 (stereo not drawn) | -12.9% | 47.6 | 1.5% | 6.9%
Cc1cc(C=C2C(=O)N(C)C(=O)N(C)C2=O)c(C)n1-c1ccccc1 | ? | nt | -5.6% | nt
Nc1ccccc1N=Cc1c(O)n(CCC2=CCCCC2)c(=O)[nH]c1=O | 2.82µM* | ? | ? | nt
C[C@@]12CC[C@H](O[C@@H]3O[C@H](CO)[C@@H](O)[C@H](O)[C@@H]3O)C[C@@H]1CC[C@H]1[C@H]2CC[C@@]2(C)[C@@H](C3=CCOC3=O)CC[C@]12O | -6.9%[13.5 µM] | nt | nt | 1.4%
CC(C)(C)c1[nH]nc2c1C(c1ccoc1)C(C#N)=C(N)O2 (stereo not drawn) | 15.8µM* | -21.8 | 0.5% | -16.7%
CCSc1nnc([C@@H](N)Cc2ccccc2)o1 | 15µM* | ? | 1.7% | -9.3%
C[C@H]1CCC[C@H](O)CCCCCc2cc(O)cc(O)c2C(=O)O1 | ? | 4.3 | 5.3% | -3.2%
O=C(Cc1ccccc1)NC(Oc1ccccc1Cl)C(Cl)(Cl)Cl (stereo not drawn) | ? | 9.7 | -1.9% | ?
CCOC(OCC)P(=O)(O)CCCN | 3.1% | nt | 1.4% | -15.6%
Cc1ccc(/C=C2\C(=O)NC(=O)N(CCc3ccc(F)cc3)C2=O)s1 | 1.58µM* | nt | 4.9% | nt
CC[C@H]1CN2CCc3cc(OC)c(OC)cc3[C@H]2C[C@@H]1C[C@H]1NCCc2c1[nH]c1ccc(O)cc21 | 5.1%[13.5 µM] | nt | nt | -5.5%
CN(C)c1ccc(/C=C/C=C2/C(=O)NC(=O)N(c3ccccc3)C2=O)cc1 | ? | nt | -9.4% | nt
COC(=O)NC/C=C\c1nc(CC/C=C\C(=O)O[C@H]2C[C@H]3CC(=O)O[C@@H](/C=C\CC(C)C)C[C@@H]4CC[C@H](C)[C@H](C[C@@H](OC)C[C@H](C2)O3)O4)co1 | -2.4%[13.5 µM] | nt | nt | nt
Cc1ccccc1-n1c(C)cc(/C=C2/C(=O)NC(=O)N(Cc3ccco3)C2=O)c1C | 3.55µM* | 23.3 | -18.6% | -18.4%
Cc1c(N=Nc2c(O)[nH]c(=O)[nH]c2=O)c(=O)n(-c2ccccc2)n1C | -90.2% | nt | 3.55µM* | nt
CN(C)c1ccc2c(c1)N=C(c1ccco1)OP2(=S)N1CCOCC1 (stereo not drawn) | 8.91µM* | 22.7 | -9.3% | 17.8µM*
C=CCN1C(=O)/C(=C/c2ccc3c(c2)CCCN3CCC)C(=O)NC1=S | 1.26µM* | 12.1 | ? | 14.1µM*
CC(=O)Oc1ccc(Cl)c2cccnc12 | 5.7% | nt | 17.8µM* | -7.0%
SMILES | ALDH1A1 inh | PNC inhibitor | JMJD2E inh | HPGD inh
[O-][Cl+]O | 3.3% | nt | nt | -9.3%
CC1CC2OC2/C=C\C=C/C(=O)Cc2c(Cl)c(O)cc(O)c2C(=O)O1 (stereo not drawn) | 22.4µM* | nt | nt | 17.8µM*
N=C(N)SCc1ccc(Cl)c2ccccc12 (tested in a mixture with another compound) | -0.7%[13.5 µM] | nt | nt | 4.47µM*!
NC(=O)C[N+]1(CC#CC(O)(c2ccccc2)c2ccccc2)CCCC1 | -10.2% | nt | ? | nt
CSc1nnc([C@@H](N)Cc2c[nH]c3ccccc23)o1 | -0.1% | nt | 4.47µM* | nt
CSc1ccc(CNC2CN3CCC2CC3)cc1 (stereo not drawn) | -0.3% | -105.8* | 2.2% | -2.0%
Cc1ccc(C(=O)C2CN3CCC2CC3)cc1 (stereo not drawn) | 28.2µM* | -27.5 | -0.2% | -9.5%
O=C1NC(=O)N(Cc2ccc(F)cc2)C(=O)/C1=C/c1cccs1 | 28.2µM* | nt | -13.2% | nt
C=CCN1C(=O)NC(=O)/C(=C/C=C/c2ccccc2)C1=O | 14.1µM* | nt | -19.7% | nt
Cc1cc(NC(=O)CCl)no1 | 12.6µM* | nt | -3.8% | nt
C[C@@H]1O[C@@H](O[C@H]2C[C@@H](O)[C@@]3(CO)[C@H]4[C@H](O)C[C@]5(C)[C@@H](C6=CC(=O)OC6)CC[C@]5(O)[C@H]4CC[C@@]3(O)C2)[C@@H](O)[C@H](O)[C@H]1O | 14.4%[13.5 µM] | nt | nt | -7.4%
CCCCC1C(=O)NC(=S)NC1=O | 31.6µM* | -14.6 | ? | 12.6µM*
C=CCN1C(=O)/C(=C\c2ccc(N3CCOCC3)o2)C(=O)NC1=S | 17.8µM* | 4.9 | -1.6% | -23.1%
ClC(Br)Br | 9.1% | nt | nt | -4.4%
CC[C@@H]1CN2CCc3cc(OC)c(OC)cc3[C@H]2C[C@@H]1C[C@H]1NCCc2cc(OC)c(OC)cc21 | 8.3%[20.9 µM] | nt | 4.8%[25.5 µM] | -6.0%
Cc1ccc(N2C(=O)NC(=O)/C(=C/c3ccc(OC(=O)c4cccs4)cc3)C2=O)cc1 | ? | 56.9 | 20µM* | 28.2µM*
CSc1ccc2c(c1)c(CCN)c(C)n2Cc1ccccc1Cl | 17.6%[13.5 µM] | nt | nt | -10.4%
CC(=O)c1cccc(OCC(O)CN2CC=C(c3ccccc3)CC2)c1 (stereo not drawn) | 22.4µM* | -8.3 | 15.8µM* | -7.7%
Cl/C=C\Cl | 20.1% | nt | nt | -0.8%
CN1C(=O)C(=Cc2ccccc2OCc2ccc(Cl)cc2)C(=O)N(C)C1=O | 17.8µM* | 46.9 | 20µM* | 22.4µM*
COc1ccc(CCNCc2ccc(OC)c(OC)c2OC)cc1 | ? | -12.9 | ? | -5.1%
CC(=NCCCO)c1c(O)n(Cc2ccccc2)c(=O)[nH]c1=O | ? | ? | 9.3% | ?
CC(C)(C)OOC(=O)c1ccccc1 | ? | nt | nt | -8.8%
COc1ccc(P2(=O)Nc3ccccc3N2)cc1 | 23.9% | 24.8 | -12.3% | 25.1µM*
Oc1ccc2[nH]cc(CCCCN3CC=C(c4ccccc4)CC3)c2c1 | -4.4% | nt | 4.8% | 1.8%
SMILES | ALDH1A1 inh | PNC inhibitor | JMJD2E inh | HPGD inh
CC(=Nc1c(C)n(C)n(-c2ccccc2)c1=O)c1c(O)n(Cc2ccccc2)c(=O)[nH]c1=O | -7.7% | 15.6 | -8.3% | 20µM*
O=C1NC(=O)N(Cc2ccc(F)cc2)C(=O)/C1=C\c1ccoc1 | -6.0% | nt | 7.5% | nt
CC1O[C@@H](O[C@@H]2C(O)C[C@H](O[C@@H]3C(O)C[C@@H](OC4CC[C@@]5(C)C6CC[C@]7(C)C(C8=CC(=O)OC8)CC[C@@]7(O)C6CC[C@@H]5C4)OC3C)OC2C)CC(O)[C@H]1O (stereo partly drawn) | -7.5% | nt | -7.4% | -11.9%
NC[C@@H](Cc1ccccc1)P(=O)(O)O | 18.5%[13.5 µM] | nt | nt | -7.7%
C/C(=N\Nc1ccccc1)c1c(O)n(-c2ccccc2)c(=O)[nH]c1=O | ? | nt | 5.0% | nt
O=C1NC(=O)N(c2cccc(F)c2)C(=O)/C1=C/c1ccc(N2CCOCC2)cc1 | 5.01µM* | nt | ? | nt

Screens (PubChem)
